Measured values reported in PubChem BioAssay AID624098 (National Center for Advancing Translational Sciences (NCATS), 2012).
Inconclusive results are not listed. Calls of active or inactive are those of the source.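 The calls were made as follows: active = immobility above 50% at 10 µM after 1 hour; inconclusive = immobility from 15% to 50% at 1 hour; inactive = immobility below 15%.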

Assay: Assay for General Anesthetic Phenotype in Xenopus Tadpoles
Conditions: startle-response immobility, 1 h, at 10 µM, stronger effect = higher value
From the text: Anesthetic development has remained a largely empirical process. There are growing concerns about the cognitive effects of known general anesthetics and acceleration of the onset of neurodegenerative disease. The compounds' toxicity and multiple specific binding targets in the mammalian brain [4] has made them less attractive as drug leads. This assay was designed for the in vivo follow-up testing of compounds in tadpoles. References: [1] S.L. Bianchi, T. Tran, C. Liu, S. Lin, Y. Li, J.M. Keller, R.G. Eckenhoff, and M.F. Eckenhoff, Brain and behavior changes in 12-month-old Tg2576 and nontransgenic mice exposed to anesthetics. Neurobiol Aging 29 (2008) 1002-10. Z. Xie, Y. Dong, U. Maeda, R.D. Moir, W. Xia, D.J. Culley, G. Crosby, and R.E. Tanzi, The inhalation anesthetic isoflurane induces a vicious cycle of apoptosis and amyloid beta-protein accumulation. J Neurosci 27 (2007) 1247-54. P. Honegger, and J.M. Matthieu, Selective toxicity of the general anesthetic propofol for GABAergic neurons in rat brain cell cultures. J Neurosci Res 45 (1996) 631-6. M.F. Eckenhoff, K. Chan, and R.G. Eckenhoff, Multiple specific binding targets for inhaled anesthetics in the mammalian brain. J Pharmacol Exp Ther 300 (2002) 172-9. C.A. Butts, J. Xi, G. Brannigan, A.A. Saad, S.P. Venkatachalan, R.A. Pearce, M.L. Klein, R.G. Eckenhoff, and I.J. Dmochowski, Identification of a fluorescent general anesthetic, 1-aminoanthracene. Proc Natl Acad Sci U S A 106 (2009) 6501-6. W.A. Lea, J. Xi, A. Jadhav, L. Lu, C.P. Austin, A. Simeonov, and R.G. Eckenhoff, A high-throughput approach for identification of novel general anesthetics. PLoS One 4 (2009) e7150.
Pre-limb bud Xenopus tadpoles were obtained in large batches from Nasco, Inc. Batches of 10 tadpoles were placed in 20 mm Petri dishes with approximately 20 ml of pond water ("pond water" is approximately a 20-fold dilution of Ringers saline solution). Compounds were added to the pond water from DMSO stock to obtain 100, 10 and 1 microM concentrations. Tadpoles were then incubated with these solutions for 1 hour, and then scored for "anesthesia". Anesthesia in this case is lack of movement in response to a sharp tap on the Petri dish lid, i.e., a lack of startle response. This correlates well to the loss of righting reflex in rodents and the loss of consciousness in humans. The pond water is then changed, and the return of a startle response is monitored for 24 hours. Immobility at 24 hours is considered death.

Row | SMILES | immobility
1 | O=C(Cn1nc(-c2ccc(OC(F)(F)F)cc2)ccc1=O)NCCc1ccccc1 | 80% (active)
2 | CN(C)c1ccc(-c2ccc(=O)n(CC(=O)NCCc3ccccc3)n2)cc1 | 0% (inactive)
3 | C[S+](=O)([O-])c1ccc(-c2ccc(=O)n(CC(=O)NCCc3ccccc3)n2)cc1 | 5% (inactive)
4 | O=C(Cn1nc(-c2ccc(C(F)(F)F)cc2)ccc1=O)NCCc1ccccc1 | 0% (inactive)
5 | Cc1ccc(-c2ccc(=O)n(CC(=O)NCCc3ccccc3)n2)cn1 | 0% (inactive)
6 | N#Cc1ccc(-c2ccc(=O)n(CC(=O)NCCc3ccccc3)n2)cc1 | 0% (inactive)
7 | O=C(Cn1nc(C2CC2)ccc1=O)NCCc1ccccc1 | 0% (inactive)
8 | O=C(Cn1nc(-c2cccnc2)ccc1=O)NCCc1ccccc1 | 0% (inactive)
9 | COc1ccccc1-c1ccc(=O)n(CC(=O)NCCc2ccccc2)n1 | 5% (inactive)
10 | CC(C)(C)c1ccc(-c2ccc(=O)n(CC(=O)NCCc3ccccc3)n2)cc1 | 90% (active)
11 | CC(C)Oc1ccc(-c2ccc(=O)n(CC(=O)NCCc3ccccc3)n2)cc1 | 95% (active)
12 | Cc1ccccc1-c1ccc(=O)n(CC(=O)NCCc2ccccc2)n1 | 0% (inactive)
13 | CC(C)COc1ccc(-c2ccc(=O)n(CC(=O)NCCc3ccccc3)n2)cc1 | 100% (active)
14 | O=C(Cn1nc(-c2ccncc2)ccc1=O)NCCc1ccccc1 | 5% (inactive)
15 | Cc1ccc(=O)n(CC(=O)NCCc2ccccc2)n1 | 5% (inactive)
16 | COc1ccc(-c2ccc(=O)n(CC(=O)NCCc3ccccc3)n2)cc1OC | 10% (inactive)
17 | COc1ccc(-c2ccc(=O)n(CC(=O)NCCc3ccccc3)n2)cc1 | 75% (active)
18 | CC(C)c1ccc(=O)n(CC(=O)NCCc2ccccc2)n1 | 0% (inactive)
19 | O=C(Cn1ncccc1=O)NCCc1ccccc1 | 0% (inactive)
20 | O=C(Cn1nc(-c2ccc3c(c2)OCO3)ccc1=O)NCCc1ccccc1 | 0% (inactive)

Same assay, conditions: startle-response immobility, 1 h, measured here: 24 h immobility, toxicity/death, at 10 µM

Row | SMILES | immobility [%]
21 | O=C(Cn1nc(-c2ccc(OC(F)(F)F)cc2)ccc1=O)NCCc1ccccc1 | 10
22 | CN(C)c1ccc(-c2ccc(=O)n(CC(=O)NCCc3ccccc3)n2)cc1 | 10
23 | C[S+](=O)([O-])c1ccc(-c2ccc(=O)n(CC(=O)NCCc3ccccc3)n2)cc1 | 5
24 | O=C(Cn1nc(-c2ccc(C(F)(F)F)cc2)ccc1=O)NCCc1ccccc1 | 5
25 | Cc1ccc(-c2ccc(=O)n(CC(=O)NCCc3ccccc3)n2)cn1 | 0
26 | N#Cc1ccc(-c2ccc(=O)n(CC(=O)NCCc3ccccc3)n2)cc1 | 5
27 | O=C(Cn1nc(C2CC2)ccc1=O)NCCc1ccccc1 | 5
28 | O=C(Cn1nc(-c2cccnc2)ccc1=O)NCCc1ccccc1 | 15
29 | COc1ccccc1-c1ccc(=O)n(CC(=O)NCCc2ccccc2)n1 | 15
30 | CC(C)(C)c1ccc(-c2ccc(=O)n(CC(=O)NCCc3ccccc3)n2)cc1 | 10
31 | CC(C)Oc1ccc(-c2ccc(=O)n(CC(=O)NCCc3ccccc3)n2)cc1 | 5
32 | Cc1ccccc1-c1ccc(=O)n(CC(=O)NCCc2ccccc2)n1 | 10
33 | CC(C)COc1ccc(-c2ccc(=O)n(CC(=O)NCCc3ccccc3)n2)cc1 | 0
34 | O=C(Cn1nc(-c2ccncc2)ccc1=O)NCCc1ccccc1 | 10
35 | Cc1ccc(=O)n(CC(=O)NCCc2ccccc2)n1 | 15
36 | COc1ccc(-c2ccc(=O)n(CC(=O)NCCc3ccccc3)n2)cc1OC | 15
37 | COc1ccc(-c2ccc(=O)n(CC(=O)NCCc3ccccc3)n2)cc1 | 5
38 | CC(C)c1ccc(=O)n(CC(=O)NCCc2ccccc2)n1 | 5
39 | O=C(Cn1ncccc1=O)NCCc1ccccc1 | 5
40 | O=C(Cn1nc(-c2ccc3c(c2)OCO3)ccc1=O)NCCc1ccccc1 | 0
